High-throughput results deposited in PubChem BioAssay by National Center for Advancing Translational Sciences (NCATS).
pAkt inh – HTS Assay for Inhibitors of Akt Phophorylation: Primary Screen; Neuro2A IGF-stimulated pAkt S473 HTRF, 20 min; stronger effect = lower value; activity change, % for hits at 50 µM; actives 0.32% (n = 360,000); AID 651550, 2012; in the data active = activity change below about -80%; inconclusive = mostly about -51% to -80%
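Neuro2A cells in DMEM with 0.5% FBS, overnight at 37 deg C, given compound at single 50 µM final, then IGF (6 nM final) for 20 min at 37 deg C. Lysed; phospho-Akt Ser473 by HTRF after 24 h, 665/615 ratio.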
Six1-Eya2 blk – qHTS Assay for Inhibitors of the Six1/Eya2 Interaction | AlphaScreen GST-Six1/His-Eya2 binding, biochemical; stronger effect = lower value | activity change, % (test concentration not listed) | actives 0.56% (n = 360,000)
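Homogeneous AlphaScreen proximity assay pairing GST-Six1 with His-tagged Eya2 (added as 5X mix: 250 nM and 500 nM) in 50 mM Tris pH 8.0, 300 mM NaCl, 1 mM TCEP. Glutathione donor and nickel acceptor beads; 1 h, 37 °C, dark.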
CtBP-E1A blk – qHTS Assay for Inhibitors of the CtBP/E1A Interaction; CtBP / adenovirus E1A interaction (AlphaScreen); AlphaScreen GST-E1A/His-CtBP binding, 1536-well; stronger effect = lower value; activity change, % (concentration not given with the values); actives 0.49% (n = 340,000); AID 651724, 2012
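In 5 uL wells, 23 nL compound meets equimolar GST-E1A and His-CtBP (5X stock 125 nM each) for 2 h, 37 °C. Beads (5X, 50 ug/mL) then 1 h, 37 °C, dark.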
CCT chaperon mod – High-Throughput Screening for Modulators of Cytosolic Chaperonin Activity; purified chaperonin ATPase assay, HTRF ADP detection, 30 min; activity change, % (no concentration beside the values), hits read low; actives 0.3% (n = 360,000); AID 651819, 2012; in the data active = activity change below about -30%
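First, chaperonin was dispensed at 40 nM or 20 nM final depending on batch activity. Next, compounds were pinned at 76 uM and ATP added at 10 uM. After 30 min at 37 °C, ADP detection reagents ran 30 min at ambient temperature.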
The depositor's hits bear a star. The list is not random: actives were taken first. Their share in the collection is about 1.2%. Cut-off read from the data, not from the text of the source, unless noted: active = activity change below about -65%; inconclusive = mostly about -30% to -63%; inactive = weaker than that. % is set by controls: 0 for no effect and ±100 for the full control effect.

Results for COc1ccc(NC(=O)c2cc3c(CO)cnc(C)c3oc2=Nc2cccc(C)c2)c(OC)c1 ?
pAkt inh: inactive; Six1-Eya2 blk: -8.7; CtBP-E1A blk: -2.0; CCT chaperon mod: -37.1*

What do the screens show for `Cc1ccc(O)c(N=Nc2nccs2)c1`?
pAkt inh: inactive; Six1-Eya2 blk: -70.6*; CtBP-E1A blk: inconclusive; CCT chaperon mod: 1.3

How did O=C(c1ccc(Cl)cc1)N1CCN(S(=O)(=O)/C=C/c2ccccc2)CC1 do in these assays?
pAkt inh: inactive; Six1-Eya2 blk: 9.8; CtBP-E1A blk: 22.6; CCT chaperon mod: -0.9

What do the screens show for `COc1ccc2nc(/N=C\N(C)C)sc2c1`?
pAkt inh: inactive; Six1-Eya2 blk: 3.0; CtBP-E1A blk: -0.2; CCT chaperon mod: -1.9

What do the screens show for `Cc1cc(C)n(Cc2ccc(C(=O)NN)o2)n1`?
pAkt inh: inactive; Six1-Eya2 blk: 1.8; CCT chaperon mod: -49.9*

Results for Cc1ccc([N+](=O)[O-])cc1NC(=O)C[n+]1ccccc1 ?
pAkt inh: inactive; Six1-Eya2 blk: 10.1; CtBP-E1A blk: -1.7; CCT chaperon mod: -0.6

Results for CCCCCOC(=O)Nc1ccc(S(=O)(=O)Nc2cccc([N+](=O)[O-])c2)cc1 ?
pAkt inh: inactive; Six1-Eya2 blk: 0.6; CtBP-E1A blk: 4.8; CCT chaperon mod: -52.8*

How did CC(C)NC(=S)N/N=C/c1cc(Br)ccc1O do in these assays?
pAkt inh: inactive; Six1-Eya2 blk: -82.4*; CtBP-E1A blk: -89.2*; CCT chaperon mod: -0.6

How did CC1CCN(S(=O)(=O)c2ccc(Oc3ccc([N+](=O)[O-])cc3)cc2)CC1 do in these assays?
pAkt inh: -81.4%*; Six1-Eya2 blk: -15.8; CtBP-E1A blk: -22.1; CCT chaperon mod: -0.5

How did CCN1CCN(C(=O)c2ccc(COc3cccc(Cl)c3)o2)CC1 do in these assays?
pAkt inh: inactive; Six1-Eya2 blk: 1.4; CtBP-E1A blk: 14.1; CCT chaperon mod: -0.5

How did Cc1ccc(C(=O)Nc2nc(-c3ccccn3)cs2)s1 do in these assays?
pAkt inh: inactive; Six1-Eya2 blk: -90.0*; CtBP-E1A blk: -90.8*; CCT chaperon mod: -0.6

How did COc1ccc(CC(=O)NNC(=O)c2ccccn2)cc1 do in these assays?
pAkt inh: inactive; Six1-Eya2 blk: inconclusive; CtBP-E1A blk: -74.1*; CCT chaperon mod: -0.8

How did CCOC(=O)c1nnn(-c2nonc2N)c1-c1ccc(OCC)cc1 do in these assays?
pAkt inh: -112.1%*; Six1-Eya2 blk: -2.9; CtBP-E1A blk: -0.7; CCT chaperon mod: -5.4

What do the screens show for `NN(Cc1ccccc1)C(=S)Nc1ccc(Cl)c(Cl)c1`?
pAkt inh: inactive; Six1-Eya2 blk: 7.5; CtBP-E1A blk: 14.7; CCT chaperon mod: 0.5

How did CC(=O)Nc1ccc(Nc2ccc3c4c(cc(=O)n3C)-c3ccccc3C(=O)c24)cc1 do in these assays?
pAkt inh: inactive; Six1-Eya2 blk: inconclusive; CtBP-E1A blk: inconclusive; CCT chaperon mod: -1.9

What do the screens show for `Cc1cc([N+](=O)[O-])nn1CC(=O)N/N=C/c1ccccc1O`?
pAkt inh: inactive; Six1-Eya2 blk: -92.4*; CtBP-E1A blk: inconclusive; CCT chaperon mod: -0.9

How did Cc1ccc(/C(=N/Nc2ncnc3ccccc23)C(=O)O)cc1 do in these assays?
pAkt inh: inactive; Six1-Eya2 blk: -84.0*; CtBP-E1A blk: -77.3*; CCT chaperon mod: 0.4

How did Cc1cc(C(=O)N/N=C/c2cc(N=Nc3ccccc3)ccc2O)n[nH]1 do in these assays?
pAkt inh: inactive; Six1-Eya2 blk: -90.4*; CtBP-E1A blk: -1.4; CCT chaperon mod: 0.9

What do the screens show for `Oc1ccc(/C=N/Nc2ccc(Cl)nn2)c(O)c1O`?
pAkt inh: inactive; Six1-Eya2 blk: -95.3*; CCT chaperon mod: -0.4

What do the screens show for `O=C(/C=C\c1ccccc1)Oc1cccc2cccnc12`?
pAkt inh: inactive; Six1-Eya2 blk: -67.3*; CCT chaperon mod: -3.2

How did FC(F)(F)c1ccccc1-n1c(CN2CCCCC2)n[nH]c1=S do in these assays?
pAkt inh: inactive; Six1-Eya2 blk: 1.4; CtBP-E1A blk: -14.4; CCT chaperon mod: 1.0

Results for COc1cc(/C=C/C(=O)OCC(=O)Nc2ccc(NC(C)=O)cc2)cc(S(=O)(=O)N2CCc3ccccc32)c1OC ?
pAkt inh: inactive; Six1-Eya2 blk: -10.0; CtBP-E1A blk: -7.7; CCT chaperon mod: -44.8*
